# Assay results from PubChem BioAssay (NCI).
# Several values for one entry are separate records, joined by “and”; a condition that tells them apart may be missing. Equal values may be shown once. Compounds without any hit were thinned out: in the full panel of roughly 83,000, 20% have a hit.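 How to read the values: 0–100, growth inhibition (40 = 60% inhibited); 0, no net growth; -100 to 0, cell death (-40 = 40% of starting cells died; -100 = all dead).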 Activity calls are given as the source filed them. Rule for the calls: active = growth percent below 10; inactive = the rest.
# How the values were obtained:
# Experiment in all cases: NCI-60 one-dose screen, 48 h (100 = growth as untreated, 0 = no growth, -100 = all killed)
# Details in all cases: 10 µM unless noted
# NCI-H23 lung = test system: NCI-H23 lung
# NCI-H226 lung = test system: NCI-H226 lung
# NCI-H322M lung = test system: NCI-H322M lung
# HOP-62 NSCLC = test system: HOP-62 NSCLC
# NCI-H460 lung = test system: NCI-H460 lung
# HOP-92 NSCLC = test system: HOP-92 NSCLC
# NCI-H522 lung = test system: NCI-H522 lung
# A549/ATCC NSCLC = test system: A549/ATCC NSCLC
# 786-0 renal = test system: 786-0 renal
# COLO 205 colon = test system: COLO 205 colon
# DU-145 prostate = test system: DU-145 prostate
# K-562 leukemia = test system: K-562 leukemia
# MALME-3M melanoma = test system: MALME-3M melanoma
# MDA-MB-231 breast = test system: MDA-MB-231 breast
# RXF 393 renal = test system: RXF 393 renal
# SF-268 CNS = test system: SF-268 CNS
# SF-295 CNS = test system: SF-295 CNS
# SF-539 CNS = test system: SF-539 CNS
# UACC-257 melanoma = test system: UACC-257 melanoma
# M14 melanoma = test system: M14 melanoma
SMILES,growth (NCI-H23 lung),growth (NCI-H226 lung),growth (NCI-H322M lung),growth (HOP-62 NSCLC),growth (NCI-H460 lung),growth (HOP-92 NSCLC),growth (NCI-H522 lung),growth (A549/ATCC NSCLC),growth (786-0 renal),growth (COLO 205 colon),growth (DU-145 prostate),growth (K-562 leukemia),growth (MALME-3M melanoma),growth (MDA-MB-231 breast),growth (RXF 393 renal),growth (SF-268 CNS),growth (SF-295 CNS),growth (SF-539 CNS),growth (UACC-257 melanoma),growth (M14 melanoma)
COc1ccc(CCl)c(C)c1OC,96.2% (inactive),95.8% (inactive),95.8% (inactive),104% (inactive),103% (inactive),86.1% (inactive),99.8% (inactive),102% (inactive),106% (inactive),109% (inactive),104% (inactive),6.6% (active),84.9% (inactive),98.5% (inactive),112% (inactive),97.1% (inactive),95.3% (inactive),99.4% (inactive),96% (inactive),
CC(C)(C)C1=CC(=O)C(C(C)(C)C)=CC1=O,84.3% (inactive) and 103% (inactive),90.3% (inactive) and 102% (inactive),104% (inactive) and 102% (inactive),90.2% (inactive) and 97.8% (inactive),99.7% (inactive),83.8% (inactive) and 100% (inactive),82.5% (inactive) and 88.9% (inactive),98.5% (inactive) and 91% (inactive),93.3% (inactive) and 105% (inactive),116% (inactive),120% (inactive) and 98.9% (inactive),105% (inactive) and 107% (inactive),94.5% (inactive) and 107% (inactive),107% (inactive) and 109% (inactive),90.2% (inactive) and 105% (inactive),108% (inactive) and 94.3% (inactive),99.6% (inactive) and 104% (inactive),87.3% (inactive) and 108% (inactive),90.5% (inactive) and 85% (inactive),105% (inactive)
COCCCNC1=C(C#N)C(=O)NC(c2cccs2)S1 (centres undefined),104% (inactive),98.4% (inactive),95.4% (inactive),99.9% (inactive),99.2% (inactive),107% (inactive),127% (inactive),103% (inactive),106% (inactive),110% (inactive),107% (inactive),153% (inactive),104% (inactive),106% (inactive),96.9% (inactive),104% (inactive),96.4% (inactive),85.2% (inactive),111% (inactive),110% (inactive)
COC(=O)c1nc(N)nc(C(=O)OC)c1C(=O)c1cccc2ccccc12,101% (inactive),97.1% (inactive),109% (inactive),105% (inactive),139% (inactive),85.5% (inactive),101% (inactive),107% (inactive),110% (inactive),144% (inactive),121% (inactive),111% (inactive),103% (inactive),105% (inactive),105% (inactive),116% (inactive),98.7% (inactive),95.4% (inactive),118% (inactive),108% (inactive)
CC(=O)Nc1cscc1NC(C)=O,103% (inactive),96.8% (inactive),80.1% (inactive),98.2% (inactive),101% (inactive),112% (inactive),91.3% (inactive),104% (inactive),101% (inactive),100% (inactive),98.4% (inactive),125% (inactive),88.4% (inactive),101% (inactive),107% (inactive),96.2% (inactive),87.3% (inactive),90.7% (inactive),104% (inactive),104% (inactive)
Cc1ccc(S(=O)(=O)n2ccnc2)cc1,102% (inactive),93.5% (inactive),118% (inactive),106% (inactive),104% (inactive),97% (inactive),95.8% (inactive),89.1% (inactive),138% (inactive),120% (inactive),120% (inactive),123% (inactive),107% (inactive),98.9% (inactive),96.2% (inactive),104% (inactive),102% (inactive),96.7% (inactive),91.5% (inactive),104% (inactive)
O=C(O)Cc1cc(=O)[nH]n(-c2ccccc2)c1=O,108% (inactive),98.1% (inactive),109% (inactive),106% (inactive),109% (inactive),98% (inactive),95.4% (inactive),95.6% (inactive),108% (inactive),110% (inactive),115% (inactive),100% (inactive),113% (inactive),101% (inactive),109% (inactive),96.8% (inactive),97.4% (inactive),99.1% (inactive),98.2% (inactive),106% (inactive)
CCCCCc1cc[n+](CC(=O)c2ccccc2)cc1,96.6% (inactive) and 92.6% (inactive),96.8% (inactive) and 89% (inactive),92.4% (inactive) and 96% (inactive),90.5% (inactive) and 108% (inactive),76.7% (inactive) and 95.4% (inactive),67.7% (inactive),95% (inactive) and 99.3% (inactive),84.1% (inactive) and 101% (inactive),97% (inactive) and 96.3% (inactive),87.3% (inactive) and 101% (inactive),105% (inactive) and 110% (inactive),113% (inactive) and 104% (inactive),100% (inactive) and 108% (inactive),104% (inactive) and 106% (inactive),98.6% (inactive) and 110% (inactive),103% (inactive) and 107% (inactive),94.1% (inactive),96.3% (inactive) and 102% (inactive),99% (inactive) and 106% (inactive),100% (inactive)
COc1ccc(/C=N/NC(N)=S)cc1,89.2% (inactive),105% (inactive),103% (inactive),93.4% (inactive),103% (inactive),68.4% (inactive),89.4% (inactive),82.1% (inactive),98.3% (inactive),106% (inactive),110% (inactive),106% (inactive),94.4% (inactive),101% (inactive),95.8% (inactive),104% (inactive),106% (inactive),103% (inactive),102% (inactive),96.3% (inactive)
CCOC(=O)C(N)Cc1cc(I)c(O)c(I)c1 (centres undefined),99.5% (inactive) and 102% (inactive),91.6% (inactive) and 96.6% (inactive),113% (inactive) and 106% (inactive),106% (inactive) and 113% (inactive),109% (inactive) and 115% (inactive),102% (inactive) and -3.49% (active),108% (inactive) and 90.7% (inactive),107% (inactive) and 101% (inactive),99.7% (inactive) and 105% (inactive),108% (inactive) and 110% (inactive),109% (inactive) and 107% (inactive),105% (inactive),115% (inactive),104% (inactive) and 97.5% (inactive),105% (inactive) and 112% (inactive),99% (inactive) and 100% (inactive),115% (inactive) and 124% (inactive),115% (inactive) and 102% (inactive),108% (inactive),105% (inactive) and 104% (inactive)
CCC(C)NC(=O)c1ccccc1C (centres undefined),91.7% (inactive),93.6% (inactive),97.7% (inactive),92.1% (inactive),102% (inactive),84.5% (inactive),94.2% (inactive),100% (inactive),95.7% (inactive),103% (inactive),106% (inactive),129% (inactive),77.7% (inactive),104% (inactive),96% (inactive),101% (inactive),100% (inactive),96.6% (inactive),100% (inactive),95.3% (inactive)
O=C1c2ccccc2C(c2ccccc2)C1c1ccccc1 (centres undefined),91% (inactive),101% (inactive),92.5% (inactive),98.6% (inactive),95.8% (inactive),80.2% (inactive),86.2% (inactive),91.3% (inactive),107% (inactive),101% (inactive),104% (inactive),77.2% (inactive),99.5% (inactive),89.1% (inactive),102% (inactive),97.9% (inactive),94.8% (inactive),101% (inactive),96.3% (inactive),97.7% (inactive)
